Measured values published in PubChem BioAssay (NCI).
Where “and” joins values, the source holds several entries; their conditions need not be identical. Identical values can stand only once. Compounds without any hit were thinned out: in the full panel of roughly 79,000, 15% have a hit. Cut-off read from the data, not from the text of the source: active = growth inhibition above about 70%; inactive = the rest.

Assays:
[1] = NCI Yeast Anticancer Drug Screen. Data for the rad50 strain (AID 155);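 note: 0% = growth of vehicle-only cultures of the same strain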; conditions: S. cerevisiae rad50 strain growth inhibition; at 50.0 µM; stronger effect = higher value
Outline: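 Relative growth inhibition (compound vs vehicle) was measured in yeast with a defined repair-gene alteration.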

[2] = NCI Yeast Anticancer Drug Screen. Data for the mec2-1 strain (AID 157); conditions: S. cerevisiae mec2-1 strain, at 50.0 µM, stronger effect = higher value
Outline: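 Vehicle-treated cultures served as reference for growth inhibition of compound-exposed mec2-1 yeast.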

[3] = NCI Yeast Anticancer Drug Screen. Data for the sgs1 mgt1 strain (AID 161);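 note: 0% = growth of cultures given vehicle only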; conditions: S. cerevisiae sgs1 mgt1 strain, at 50.0 µM, stronger effect = higher value
Outline: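 Read-out: growth inhibition vs vehicle controls. Cells: mutant yeast strain deficient in DNA damage repair.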

[4] = NCI Yeast Anticancer Drug Screen. Data for the cln2 rad14 strain (AID 165);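 note: 0% = growth equal to vehicle treated cultures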; conditions: S. cerevisiae cln2 rad14 strain, at 50.0 µM, stronger effect = higher value
Outline: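 Each compound was tested on cln2 rad14 yeast. Inhibition of growth was calculated against vehicle-exposed controls.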

[5] = NCI Yeast Anticancer Drug Screen. Data for the bub3 strain (AID 167); conditions: S. cerevisiae bub3 mutant strain, at 50.0 µM, stronger effect = higher value
Outline: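 Screening used yeast with an engineered genetic alteration affecting cell cycle control. Compound-exposed cultures were compared with vehicle cultures, and reduced growth was taken as inhibition.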

[6] = NCI Yeast Anticancer Drug Screen. Data for the mlh1 rad18 strain (AID 175); conditions: S. cerevisiae mlh1 rad18 strain growth inhibition; at 50.0 µM; stronger effect = higher value
Outline: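 Vehicle-treated cultures served as the reference for growth inhibition in a yeast strain carrying DNA damage repair alterations exposed to each compound.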

Measured: growth inhibition

CCC(C)NC(=O)C1C2CC3OC(=O)C1C3C2 (stereo unspecified)
inactive: [1] 9.85% and -12.7% | [2] -4.55% and 5.6% | [3] -2.75% and -18.9% | [4] -42.8% and -40.3% | [5] -9.5% and -6.5% | [6] 3.1% and -5.65%

CCOC(=O)C(CC(C(=O)OCC)C(=O)OCC)C(=O)OCC
inactive: [1] -21.1% and -11.8% | [2] -15.1% and -16.2% | [3] -6.3% and -20.6% | [4] 10.7% and -16.1% | [5] 10.8% and -12.5% | [6] -25.1% and -9.15%

Nc1c2c(nc3ccccc13)CCCC2 (tested in a mixture with another compound)
inactive: [1] -7.95% and -12.2% | [2] -20.4% and -22.8% | [3] -14.9% and -14% | [4] 9.6% and 9.4% | [5] -21.2% and -18.6% | [6] -11.7% and -0.1%

CN(C)CC1CCCC(CN(C)C)C1=O (stereo unspecified)
inactive: [1] -13.4% and -21.9% | [2] 26.9% and -9.95% | [3] -16% and -39.5% | [4] 33% and -30.4% | [5] -16.1% and -22.1% | [6] -2% and -13.8%

C1=C(c2cccc3ccccc23)CCCC1
inactive: [1] -2.85% and 18.2% | [2] 7.45% and -4.1% | [3] -12.4% and -5.1% | [4] -0.1% and 8.1% | [5] 2.65% and 11.7% | [6] 6.9% and -9.2%

COc1c2occc2c(OC)c2c(=O)cc(C)oc12
inactive: [1] 20.9% and 2.55% | [2] -2.15% and -27.4% | [3] 16.8% and 9.95% | [4] -0.65% and 8.7% | [5] 7.9% and 5.95% | [6] 22.1% and 9.4%

Cc1ccc(S(=O)(=O)NC(C(=O)O)C(C)C)cc1 (stereo unspecified)
inactive: [1] 11.5% and -39.5% | [2] 3.75% and -12.9% | [3] -8.8% and -51.1% | [4] -1.2% and -20.2% | [5] 35% and -16.2% | [6] 0.45% and -18.9%

O=C1C(O)=C(Cl)C(=O)C(O)=C1Cl
inactive: [1] 6.7% and 13.6% | [2] 2.3% and -26.3% | [3] -2.15% and 25.3% | [4] -0.2% and 5.3% | [5] 29.9% and -11.3% | [6] -12.9% and -3.2%

CCC(=O)Oc1cc(C)ccc1C(C)(C)C
inactive: [1] 1.4% and -18.1% | [2] 0.8% and -19.4% | [3] 1.45% and -12% | [4] -3.7% and -1.5% | [5] -0.3% and -13.2% | [6] -3.6% and -5.85%

CC(=O)OC(COC(=O)c1ccccc1)C(OC(C)=O)C(OC(C)=O)C(COC(=O)c1ccccc1)OC(C)=O (stereo unspecified)
inactive: [1] 3.7% and 3.5% | [2] -7.8% and 2.5% | [3] -7.65% and -9.85% | [4] -18.9% and -21.4% | [5] -3.3% and -2.7% | [6] 5.45% and 17%

O=C1CCSSCCC(=O)NCCN1
inactive: [1] 7.95% and -6.4% | [2] 8.6% and -3.25% | [3] -5.75% and 5.55% | [4] -2.5% and 14.3% | [5] 6.65% and 29% | [6] 16.2% and 0.4%

O=C(O)/C=C/c1ccccc1
inactive: [1] 15.1% and 41.8% | [2] 16.6% and 2.4% | [3] 27.5% and 7.65% | [4] 14.8% and 7.35% | [5] 4.1% and 19.3% | [6] 22.2% and 31.9%

O=C(NC(=O)c1ccccc1)NC(=O)c1ccccc1
inactive: [1] -2.6% and -1.25% | [2] -10% and -14.1% | [3] -3.35% and 1.1% | [4] 7.8% and -17.6% | [5] 8.35% and -6.25% | [6] -3.65% and -45.1%

N#CC(C#N)=CN1CCOCC1
inactive: [1] -0.6% and 8.35% | [2] -24.1% and 8.95% | [3] 1.75% and -7.75% | [4] -22.5% and 10.4% | [5] -0.6% and -0.55% | [6] 4.1% and -12.9%

O=c1[nH]c(SCc2ccccc2[N+](=O)[O-])nc2nc[nH]c12
inactive: [1] -3.6% and -22.9% | [2] -20.8% and 6.4% | [3] -11.8% and -0.5% | [4] -12.7% and 23.1% | [5] -10.8% and -30% | [6] -1.9% and -8.05%

c1ccc(C(c2ccccc2)N2CCCC2)cc1
inactive: [1] -4.05% and 7.15% | [2] -14.7% and 10.8% | [3] -5.7% and 4.6% | [4] 41.1% and -0.2% | [5] 2.25% and 3.7% | [6] 25.9% and -7%

COc1ccc2c(c1OC)CN(C)CCc1cc3c(cc1C(=O)C2)OCO3
inactive: [1] -5.15% and -35.8% | [2] 15.7% and -17.1% | [3] -0.5% and -14.6% | [4] 49.6% and 11.8% | [5] 7.7% and -18.5% | [6] -29.9% and -8.35%

COc1ccc(NS(=O)(=O)c2ccccc2)cc1
inactive: [1] -3.55% and -19.6% | [2] -2.7% and -17.2% | [3] -3.2% and -6.95% | [4] -20.7% and -48.8% | [5] 1.55% and 8.9% | [6] -6.3% and -9.8%

CCCCCCCCCCCCc1ccccc1
inactive: [1] 2.15% and 17.9% | [2] 4.1% and 11.4% | [3] -4.15% and 2.6% | [4] 5.25% and -55.8% | [5] 18.2% and -19.8% | [6] 16.1% and -0.6%

COC(=O)C(CC(C)C)NC(=O)CN1C(=O)c2ccccc2C1=O (stereo unspecified)
inactive: [1] -12.9% and 9.2% | [2] -5.95% and 10.9% | [3] 6.75% and 4.6% | [4] 5.05% and 6.3% | [5] -10% and 7.3% | [6] -2.4% and 1.45%

COC(=O)CCC1C(C)(C(C)=O)CCC2C1(C)CCC1(C)C3CC(C)(C)CCC3(C)CCC21C (stereo unspecified)
inactive: [1] 1.65% and 1.05% | [2] 1.05% and -5.35% | [3] -11.8% and -15.2% | [4] -7.8% and -3.65% | [5] -3.9% and -2.15% | [6] 13.8% and 4.4%
